Screening results: PubChem, several laboratories
RecA intein inh: Mtb RecA intein splicing inhibitors, primary screen, biochemical, fluorescence, HTS | Protein RecA (Mycobacterium tuberculosis (strain ATCC 25618 / H37Rv)), P9WHJ3 | cell-free RecA intein splicing | inhibition, % (test concentration not listed) | actives 0.75% (n = 290,000); in the data active = inhibition above about 30%;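 note: 0% = vehicle wells and 100% = reference inhibitor control wells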
UGM FP inh: M. tuberculosis UGM enzyme inhibitors, primary screen, biochemical, fluorescence polarization, single point; AID 504406, 2011; inhibition, % at 10 µM; purified UGM, fluorescence polarization probe displacement; actives 0.06% (n = 320,000); UDP-galactopyranose mutase (Mycobacterium tuberculosis (strain ATCC 25618 / H37Rv)), …; in the data active = inhibition above about 10%, passing the limit was not always enough
Target sequence (P9WIQ1 whole entry, looked up): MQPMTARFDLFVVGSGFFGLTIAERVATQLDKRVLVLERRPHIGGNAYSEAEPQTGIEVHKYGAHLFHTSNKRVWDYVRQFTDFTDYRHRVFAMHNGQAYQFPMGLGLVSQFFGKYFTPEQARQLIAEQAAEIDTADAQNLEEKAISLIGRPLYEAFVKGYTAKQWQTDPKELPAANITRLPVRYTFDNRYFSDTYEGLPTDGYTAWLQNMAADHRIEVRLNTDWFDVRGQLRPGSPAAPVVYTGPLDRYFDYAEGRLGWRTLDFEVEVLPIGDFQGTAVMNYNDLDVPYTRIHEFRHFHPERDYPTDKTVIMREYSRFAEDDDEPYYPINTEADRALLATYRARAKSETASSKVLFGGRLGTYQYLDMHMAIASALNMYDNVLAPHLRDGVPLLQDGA
Mtb bLac sens: beta-lactam sensitization of Mtb H37Rv, H37Rv. M. tuberculosis H37Rv growth with meropenem, percent inhibition. actives 0.27% (n = 330,000). inhibition, % at 25 µM. AID 434955, 2010; call rule not given here;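 note: growth measured after seven days incubation then overnight dye step; 0% = bacteria only wells and 100% = bacteria with antibiotic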
Rv3671c protease: Rv3671c serine protease inhibitors, primary screen, biochemical, fluorescence polarization, M. tuberculosis H37Rv; actives 0.048% (n = 320,000); AID 2606, 2010; P9WHR9; inhibition, % at 5.96 µM; in the data active = inhibition above about 38%;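 note: extracellular domain of Rv3671c used as enzyme; 0% = enzyme with DMSO and 100% = no enzyme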
TcdB GH inh: TcdB glycohydrolase inhibitors, primary screen, biochemical, single point, plate reader; TcdB glycohydrolase enzymatic assay; AID 652162, 2013; inhibition, % at 9.99 µM; actives 0.24% (n = 350,000); Toxin B (Clostridioides difficile), P18177; in the data active = inhibition above about 10%
MazF activator: activators of E. coli MazEF toxin-antitoxin RNase, primary screen, biochemical, fluorescence, uHTS; Endoribonuclease toxin MazF (Escherichia coli (strain K12)), P0AE70; FAM/BHQ RNA-DNA oligo cleavage fluorescence, 5 h; activation, % at 20 µM; actives 0.32% (n = 350,000); AID 504720, 2011; in the data active = activation above about 50%
Active calls of the source: *; · = no result shown; + = active, no number. Shown are actives, neighbours in structure and some others; about 0.97% of the full set was active somewhere.

SMILES | RecA intein inh | UGM FP inh | Mtb bLac sens | Rv3671c protease | TcdB GH inh | MazF activator
COc1cc(/C=N/Nc2nc3ccccc3[nH]2)cc(OC)c1O | 9 | -2 | 3 | 21 | · | 4
CC(=O)NC[C@@H]1[C@@H](c2ccc(C3=CCCC3)cc2)[C@@H](CO)N1C(=O)C1CCC1 | · | · | · | · | 1 | ·
O=C(C[C@H]1C[C@@H]2c3cc(NC(=O)C4CCOCC4)ccc3O[C@@H]2[C@@H](CO)O1)NCC1CC1 | · | · | · | · | -1 | ·
Cc1cc(C(=O)N/N=C/c2c(C)[nH]n(-c3ccccc3)c2=O)n[nH]1 | 55* | 0 | 2 | -13 | 2 | 11
O=c1oc2ccccc2cc1-c1nc(-c2cccs2)cs1 | · | 5 | 0 | -13 | · | 141*
CNC(=O)c1nnsc1S(=O)(=O)c1ccc(Cl)cc1 | 40* | · | · | · | 1 | 11
C#CCOCCOCCOCCNc1nc(N2CCN(C(=O)CCCCCCCCCCNC(=O)[C@H](CCCCN)n3cc(C[C@@H](C)CC)nn3)CC2)nc(N2CCN(C(=O)CCCCCCCCCCNC(=O)[C@H](CCCCN)n3cc(C[C@@H](C)CC)nn3)CC2)n1 | 66* | -2 | 65 | -13 | · | -71
Cc1ccc(S(=O)(=O)N(C)C[C@@H]2OCc3ccccc3-c3ccccc3C(=O)N([C@@H](C)CO)C[C@@H]2C)cc1 | · | · | · | · | 1 | ·
COc1ccc(S(=O)(=O)N(C)C[C@H]2Oc3ccc(NS(=O)(=O)c4ccccc4)cc3CC(=O)N([C@H](C)CO)C[C@H]2C)cc1 | · | · | · | · | 1 | ·
O=C(Oc1ccc2c(c1)O/C(=C\c1ccncc1)C2=O)c1ccccc1 | 0 | 1 | 16 | -10 | · | 220*
O=C(OCC(=O)N1CCCCC1)c1ccccc1SCC(=O)N1CCCCC1 | 2 | 2 | -7 | 6 | 16* | 0
Cc1nc2c(=O)n(C)c(=O)n(C)c2nc1Cl | 45* | -2 | 100 | 11 | 1 | 12
CCCCn1c(=O)[nH]c(=O)c2c1nc(-c1ccc(OC(F)F)c(OC)c1)n2C | 0 | 0 | 3 | 4 | 2 | 71*
C=CCOc1cccc(C2C(C(=O)c3ccc(C)o3)=C(O)C(=O)N2c2nccs2)c1 (configuration not stated) | 0 | 3 | -6 | 3 | · | +
CC(C)C#Cc1ccc2c(c1)O[C@@H](CN(C)Cc1cncnc1)[C@H](C)CN([C@@H](C)CO)S2(=O)=O | · | · | · | · | 1 | ·
CCOC(=O)C1=C(C)N=c2s/c(=C/c3ccccc3)c(=O)n2C1c1ccc(OC)c(OC)c1 (configuration not stated) | 7 | -1 | 22 | -2 | · | 85*
Nc1cc(SCc2ccc(Cl)cc2Cl)ncn1 | · | · | · | · | 1 | 56*
C[C@@H]1CN([C@@H](C)CO)C(=O)c2cc(NC(=O)C3CCCCC3)ccc2O[C@@H](C)CCCCO[C@@H]1CN(C)Cc1ccc2c(c1)OCO2 | · | · | · | · | -1 | ·
C[C@H](CO)N1C[C@H](C)[C@H](CN(C)C(=O)c2cccnc2)Oc2ncc(C3=CCCCC3)cc2C1=O | · | · | · | · | 0 | ·
CCCC(=O)Nc1ccc2c(c1)OC[C@@H](C)N(Cc1ccccc1)C[C@@H](C)[C@@H](OC)CN(C)C2=O | · | · | · | · | -1 | ·
O=c1c(N2CCOCC2)coc2ccccc12 | -7 | 0 | -4 | -3 | -1 | 6
O=C(O)c1cccc2c1C(=O)c1ccccc1C2=O | -3 | 0 | 3 | -8 | -2 | -21
CN(C)CC(=O)N[C@@H]1CC[C@H](CC(=O)NCc2ccc(Cl)cc2)O[C@@H]1CO | · | · | · | · | -9 | ·
O=C(CSc1nnc(-c2cccs2)n1Cc1ccccc1)NCc1ccc2c(c1)OCO2 | 2 | 2 | -4 | -1 | · | 3
Cc1cccc(NC(=O)CCOc2ccccc2)c1C | 0 | 0 | -2 | 5 | 0 | 2
CC1C/C(=C/c2cccn2C)C(=O)/C(=C/c2cccn2C)C1 (configuration not stated) | · | -3 | 17 | -34 | · | +
Cc1ccc(N2C(=O)C(Cl)=C(NCCO)C2=O)c(C)c1 | 33* | -2 | 13 | 3 | · | -2
